Test results: PubChem BioAssay (Tox21)
Where “and” joins values, the source holds several entries; their conditions need not be identical. Equal entries are not always repeated. Records with an inconclusive call do not appear. Where a call stands in place of a potency, no number is given. Some compounds were tested as several samples or in several runs, with calls that do not always agree. Calls of active or inactive are those of the source. Unless noted, the call rests on the fitted dose curve; in most records, active means well fitted curve in the direction sought with a large enough effect in the repeat runs; inconclusive means weak or mixed curves; inactive means no such curve, though single readings can be large; an effect the other way counts as inactive or inconclusive.

Columns and labels:
[1] = target: Retinoic acid receptor RXR-alpha (Homo sapiens) (UniProt P19793); assay: qHTS assay to identify small molecule agonists of the RXR signaling pathway (AID 1159527; calls by dose curve; further: nearly all actives have a fitted effect of over 35% in size; further: potency means the concentration at half of the fitted maximal effect)
Method in brief: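 Fluorescence ratio readout (460 vs 530 nm) from GeneBLAzer RXR-alpha HEK 293T cells after 16 hr compound treatment; cells seeded 5 hr beforehand in low-serum, charcoal-stripped medium.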

[2] = qHTS assay to identify small molecule agonists of the RXR signaling pathway - cell viability counter screen (AID 1159529); further: nearly all actives have a fitted effect of over 50% in size; further: potency means the concentration at half of the fitted maximal effect
Method in brief: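 Viability read-out for the RXR-alpha agonist qHTS: luminescent CellTiter-Glo signal after 30 min at RT. HEK 293T bla reporter cells, 2% charcoal-stripped FBS, 16 hr compound incubation; tetraoctyl ammonium bromide as cytotoxic control.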

[3] = qHTS assay to identify small molecule antagonists of the retinoid acid receptor (RAR) signaling pathway - cell viability counter screen (AID 1159551); further: nearly all actives have a fitted effect of over 35% in size
Method in brief: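 Retinol-stimulated (1 uM final) C3RL4 cells, compound 6 h, 37 C; readout CellTiter-Glo luminescence (ATP) after 30 min RT incubation.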

[4] = qHTS assay to identify small molecule antagonists of the retinoic acid receptor (RAR) signaling pathway (AID 1159552; further: nearly all actives have a fitted effect of over 50% in size)
Method in brief: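 Using a RARE-driven luciferase construct in C3RL4 cells, retinol at 1 uM final provided the agonist stimulus while compounds were co-applied. After 6 hours at 37 C, luminescence was recorded to flag inhibitors of retinol signaling.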

[5] = qHTS assay to identify small molecule agonists of the retinoic acid receptor (RAR) signaling pathway (AID 1159553); further: potency means the concentration at half of the fitted maximal effect
Method in brief: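 Reporter readout comes from luciferase under RARE control in C3RL4 cells; compound exposure lasts 6 hr at 37 C in 5% CO2, and luminescence is recorded following a 30 min room-temperature incubation with reagent.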

[6] = qHTS assay to identify small molecule antagonists of the estrogen related receptor (ERR) signaling pathway from Tox21 library - cell viability counter screen (AID 1224834); further: nearly all actives have a fitted effect of over 30% in size; further: potency means the concentration at half of the fitted maximal effect
Method in brief: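 After 17.5 h of compound exposure at 37 C, ERR cells are incubated with CellTiter-Fluor for 30 min and fluorescence intensity serves as the viability measure.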

[7] = target: Luciferin 4-monooxygenase (Photinus pyralis) (UniProt P08659); assay: qHTS assay to identify small molecule inhibitors of firefly luciferase (AID 1224835); further: nearly all actives have a fitted effect of over 25% in size; further: potency means the concentration at half of the fitted maximal effect
Method in brief: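 Inhibition of purified Photinus luciferase is measured by luminescence. Substrate levels (D-luciferin, ATP) sit at their KM values. Each compound is tested in a concentration series.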

[8] = qHTS assay to identify small molecule agonists of the constitutive androstane receptor (CAR) signaling pathway - cell viability counter screen (AID 1224836); further: series mostly up to about 92 µM; nearly all actives have a fitted effect of over 45% in size
Method in brief: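 Multiplexed viability check: HepG2-CYP2B6-hCAR cells, 15-point compound dosing, 0.75 uM PK11195 final, 23 h at 37 C, CellTiter-Fluor fluorescence.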

[9] = target: Nuclear receptor subfamily 1 group I member 3 (Homo sapiens) (UniProt Q14994); assay: qHTS assay to identify small molecule antagonists of the constitutive androstane receptor (CAR) signaling pathway (AID 1224838);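 further: HepG2 cells stably expressing hCAR with CYP2B6 luciferase reporter stimulated by CITCO; nearly all actives have a fitted effect of over 40% in size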; further: potency means the concentration at half of the fitted maximal effect
Method in brief: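 Cell line: HepG2 double-stable for hCAR and CYP2B6-2.2kb reporter. Agonist: CITCO, 50 nM final. Compounds: 15 concentrations, 24 h, 37 C. Detection: ONE-Glo luminescence.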

[10] = target: Nuclear receptor subfamily 1 group I member 3 (Homo sapiens) (UniProt Q14994); assay: qHTS assay to identify small molecule agonists of the constitutive androstane receptor (CAR) signaling pathway (AID 1224839); further: nearly all actives have a fitted effect of over 15% in size; further: potency means the concentration at half of the fitted maximal effect;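 on activation: HepG2 cells stably carrying human CAR and a CYP2B6 luciferase reporter; series mostly up to about 92 µM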
Method in brief: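 Using human hepatoma HepG2 cells engineered with hCAR and a CYP2B6-2.2kb reporter, 15-concentration compound series were incubated 24 h alongside PK11195 at 0.75 uM final, with luminescence quantified afterwards.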

[11] = qHTS assay to identify small molecule antagonists of the estrogen related receptor signaling pathway with the pleiotropic PPARgamma coactivator (PGC) from Tox21 10K library - cell viability counter screen (AID 1224840; active means well fitted cell-killing curve with a large enough effect in the repeat runs, not every such curve was filed as active; further: nearly all actives have a fitted effect of over 40% in size)
Method in brief: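 Following seeding of 2,000 PGC/ERR cells/well and 6 hours' incubation, test compounds were delivered in DMSO. The plates then sat 17.5 hours at 37 C before a fluorogenic live-cell protease reagent (CellTiter-Fluor) was read after 30 min.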

[12] = target: Thyrotropin receptor (Homo sapiens) (UniProt P16473); assay: qHTS assay to identify small molecule agonists of the thyroid stimulating hormone receptor (TSHR) signaling pathway (AID 1224843; calls by dose curve; further: nearly all actives have a fitted effect of over 45% in size; further: potency means the concentration at half of the fitted maximal effect)
Method in brief: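 HEK293 cells stably bearing the thyrotropin receptor were plated at 800 cells/well and challenged with compound (30 min, RT). Accumulated cAMP was quantified via cAMP-d2 competing for cryptate-tagged antibody.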

[13] = qHTS assay to identify small molecule agonists of the hypoxia (HIF-1) signaling pathway - cell viability counter screen (AID 1224844; calls by dose curve; further: nearly all actives have a fitted effect of over 50% in size)
Method in brief: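 Cells (HRE-bla ME-180, 2,000 per well) sat 5 hrs at 37C, got compound for 17 hrs, were read for CCF4-AM FRET, and were finally lysed with CellTiter-Glo for a 30 min room-temperature luminescence read.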

[14] = qHTS assay to identify small molecule agonists of H2AX (AID 1224845; active means well fitted activation curve with a large enough effect in the signal ratio in the repeat runs, not every such curve was filed as active; the % refers to the signal ratio)
Method in brief: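 Phospho-H2AX Ser139 measured by HTRF (ex 320 nm; em 665 and 620 nm) after 24 hr antibody incubation. Compounds, 15 concentrations, 0.76% DMSO, were applied to CHO-K1 cells for 3hr at 37C before lysis.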

[15] = qHTS assay to identify small molecule agonists of H2AX - cell viability counter screen (AID 1224847; calls by dose curve; further: nearly all actives have a fitted effect of over 30% in size; further: potency means the concentration at half of the fitted maximal effect)
Method in brief: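 After overnight plating of 1000 CHO-K1 cells per well, a 15-concentration compound series was applied for 3 hr at 37C. Luminescence from CellTiter-Glo, read following 30 min at room temperature, reflected cell viability.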

[16] = qHTS assay to identify small molecule antagonists of the constitutive androstane receptor (CAR) signaling pathway - cell viability counter screen (AID 1224837); further: series mostly up to about 92 µM; nearly all actives have a fitted effect of over 45% in size
Method in brief: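 Counter screen run in HepG2-CYP2B6-hCAR cells: 4 hr settle, compound titration (15 concentrations) with 50 nM CITCO, 23 hr at 37 C/5% CO2, CellTiter-Fluor fluorescence.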

[17] = qHTS assay to identify small molecule agonists of the hypoxia (HIF-1) signaling pathway (AID 1224846; active means well fitted activation curve with a large enough effect in the signal ratio in the repeat runs, not every such curve was filed as active; the % refers to the signal ratio)
Method in brief: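 A low-serum medium (0.5% dialyzed FBS) holding 2,000 HRE-bla ME-180 cells per well is preincubated for 5 hrs, dosed with compounds by pintool, and kept a further 17 hrs at 37C, 5% CO2 before CCF4-AM FRET detection of beta-lactamase.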

[18] = qHTS assay to identify small molecule antagonists of the estrogen related receptor signaling pathway with the pleiotropic PPARgamma coactivator (PGC) from Tox21 10K library (AID 1224841; call rule not given here; further: series mostly up to about 92 µM; actives are mostly falling curves and most rising ones were filed inactive; nearly all actives have a fitted effect of over 50% in size)
Method in brief: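 qHTS antagonist format: PGC/ERR cells, 2k/well, compound in DMSO by pin transfer after 6 h attachment, 18 h treatment at 37 C, One-Glo luminescence read at 30 min.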

[19] = qHTS assay to identify small molecule antagonists of the estrogen related receptor (ERR) signaling pathway - cell viability counter screen (AID 1224818); further: series mostly up to about 46 µM
Method in brief: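 After a 6 h pre-incubation, ERR cells were dosed by pin tool with compounds, positive/negative controls or DMSO alone. Following 17.5 h at 37 C and 30 min with CellTiter-Fluor, fluorescence was recorded.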

[20] = qHTS assay to identify small molecule antagonists of the estrogen related receptor signaling pathway with the pleiotropic PPARgamma coactivator (PGC) cell viability counter screen (AID 1224822; further: series mostly up to about 46 µM)
Method in brief: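 PGC/ERR cells were plated at 2,000 per well and allowed 6 h to settle before compound addition. Following 17.5 h at 37 C, CellTiter-Fluor reagent was added and fluorescence was read 30 min later.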

Sequence of Thyrotropin receptor (Homo sapiens) (P16473 whole entry, looked up): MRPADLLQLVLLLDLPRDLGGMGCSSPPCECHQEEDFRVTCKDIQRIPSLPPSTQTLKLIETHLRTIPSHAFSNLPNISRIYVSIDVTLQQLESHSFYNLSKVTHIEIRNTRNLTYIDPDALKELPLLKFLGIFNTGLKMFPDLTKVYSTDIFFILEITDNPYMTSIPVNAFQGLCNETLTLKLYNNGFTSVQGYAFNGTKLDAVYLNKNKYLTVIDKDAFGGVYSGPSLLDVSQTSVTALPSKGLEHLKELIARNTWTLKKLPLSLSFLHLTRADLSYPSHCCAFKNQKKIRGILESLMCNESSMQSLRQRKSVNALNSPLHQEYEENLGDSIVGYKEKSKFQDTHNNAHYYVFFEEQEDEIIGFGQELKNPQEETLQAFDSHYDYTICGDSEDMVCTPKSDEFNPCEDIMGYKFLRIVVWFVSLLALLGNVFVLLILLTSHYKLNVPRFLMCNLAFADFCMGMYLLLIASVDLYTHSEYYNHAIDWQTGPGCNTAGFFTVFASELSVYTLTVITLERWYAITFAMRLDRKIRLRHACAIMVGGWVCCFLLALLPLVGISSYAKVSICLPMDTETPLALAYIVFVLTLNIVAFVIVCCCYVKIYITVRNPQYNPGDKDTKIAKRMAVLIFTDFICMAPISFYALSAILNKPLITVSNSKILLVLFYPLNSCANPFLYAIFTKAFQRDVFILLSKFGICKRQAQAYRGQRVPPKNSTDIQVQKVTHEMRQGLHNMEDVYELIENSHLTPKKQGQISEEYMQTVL
Sequence of Retinoic acid receptor RXR-alpha (Homo sapiens) (P19793 whole entry, looked up): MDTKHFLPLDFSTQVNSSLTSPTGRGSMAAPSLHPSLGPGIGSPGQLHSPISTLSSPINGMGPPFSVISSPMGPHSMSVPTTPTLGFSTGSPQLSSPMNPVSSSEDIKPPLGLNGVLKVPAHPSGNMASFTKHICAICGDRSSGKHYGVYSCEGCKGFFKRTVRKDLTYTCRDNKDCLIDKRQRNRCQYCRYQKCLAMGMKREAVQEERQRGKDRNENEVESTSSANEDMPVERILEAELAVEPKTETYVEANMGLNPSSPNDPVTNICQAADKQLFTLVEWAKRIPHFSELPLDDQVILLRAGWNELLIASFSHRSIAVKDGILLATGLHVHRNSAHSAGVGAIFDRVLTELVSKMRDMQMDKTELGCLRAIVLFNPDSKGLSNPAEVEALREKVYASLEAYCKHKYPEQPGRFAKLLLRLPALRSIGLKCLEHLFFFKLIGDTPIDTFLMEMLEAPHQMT
Sequence of Nuclear receptor subfamily 1 group I member 3 (Homo sapiens) (Q14994 whole entry, looked up): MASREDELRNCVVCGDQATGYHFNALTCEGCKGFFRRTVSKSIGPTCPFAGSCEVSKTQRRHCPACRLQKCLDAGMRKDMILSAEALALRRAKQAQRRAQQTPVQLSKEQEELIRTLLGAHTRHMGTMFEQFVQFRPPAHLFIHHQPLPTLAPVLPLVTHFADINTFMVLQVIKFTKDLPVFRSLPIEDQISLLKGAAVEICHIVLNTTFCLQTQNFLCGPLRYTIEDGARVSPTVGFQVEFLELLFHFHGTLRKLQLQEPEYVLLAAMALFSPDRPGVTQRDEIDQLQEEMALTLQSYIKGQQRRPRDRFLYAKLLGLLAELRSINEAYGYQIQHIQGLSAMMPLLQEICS
Sequence of Luciferin 4-monooxygenase (Photinus pyralis) (P08659 whole entry, looked up): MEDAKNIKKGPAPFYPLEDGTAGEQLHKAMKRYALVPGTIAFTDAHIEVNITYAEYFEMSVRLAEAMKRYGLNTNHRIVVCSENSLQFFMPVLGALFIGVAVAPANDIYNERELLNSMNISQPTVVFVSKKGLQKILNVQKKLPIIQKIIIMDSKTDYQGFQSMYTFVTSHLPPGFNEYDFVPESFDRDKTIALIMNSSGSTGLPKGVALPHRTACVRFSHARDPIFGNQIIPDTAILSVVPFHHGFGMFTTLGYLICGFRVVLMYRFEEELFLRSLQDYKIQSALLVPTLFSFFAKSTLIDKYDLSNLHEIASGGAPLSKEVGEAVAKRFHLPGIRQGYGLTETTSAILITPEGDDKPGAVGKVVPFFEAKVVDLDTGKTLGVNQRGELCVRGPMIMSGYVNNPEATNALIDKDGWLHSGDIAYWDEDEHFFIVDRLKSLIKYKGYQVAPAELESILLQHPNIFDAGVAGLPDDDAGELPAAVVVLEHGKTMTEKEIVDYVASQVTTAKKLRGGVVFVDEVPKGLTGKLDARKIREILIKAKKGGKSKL

SMILES	Potency [1]	Potency [2]	outcome [3]	Potency [4]	Potency [5]	Potency [6]	Potency [7]	Potency [8]	Potency [9]	Potency [10]	Potency [11]	Potency [12]	Potency [13]	Potency [14]	Potency [15]	Potency [16]	outcome [17]	Potency [18]	outcome [19]	outcome [20]
CC1CCC(C(C)C)C(O)C1 (centres undefined)	inactive	inactive	inactive	inactive	inactive	inactive	inactive	inactive	inactive	inactive	inactive	inactive	inactive	inactive	inactive	–	–	–	–	–
CCCCCOC(C)=O	0.279 µM (active)	inactive	inactive	inactive	inactive	inactive	inactive	inactive	2.2 µM (active) and inactive	–	inactive	inactive	inactive	inactive	inactive	inactive	inactive	–	–	–
CCC(O)OC(O)CC (centres undefined)	inactive	inactive	inactive	inactive	inactive	inactive	inactive	inactive	inactive	inactive	inactive	inactive	inactive	inactive	inactive	inactive	–	inactive	–	–
CC(=O)CC(=O)Nc1ccccc1C	inactive	inactive	inactive	inactive	inactive	inactive	inactive	inactive	inactive	inactive	inactive	9.8 µM (active) and inactive	inactive	inactive	inactive	–	–	inactive	–	–
COc1ccc(NC(C)=O)cc1N	inactive	inactive	inactive	inactive	inactive	inactive	inactive	inactive	inactive	–	inactive	inactive	inactive	inactive	inactive	inactive	inactive	–	–	–
OC[C@H]1O[C@@](CO)(O[C@H]2O[C@H](CO)[C@@H](O)[C@H](O)[C@H]2O)[C@@H](O)[C@@H]1O	inactive	inactive	inactive	inactive	inactive	inactive	inactive	inactive	inactive	–	inactive	–	–	inactive	inactive	inactive	inactive	inactive	–	–
CCCCCC(N)=O	inactive	inactive	inactive	–	–	inactive	inactive	inactive	inactive	inactive	inactive	inactive	inactive	inactive	inactive	inactive	inactive	–	–	–
COc1ccc(Nc2ccccc2)c(C)c1	inactive	inactive	inactive	–	–	inactive	inactive	inactive	–	–	inactive	inactive	–	inactive	inactive and 101 µM (active)	inactive	–	inactive	–	–
CCCCCCCCC/C=C/CC1CC(=O)OC1=O (centres undefined)	inactive	inactive	inactive	–	–	inactive	71.3 µM (active)	inactive	inactive	–	inactive	inactive	inactive	inactive	inactive	inactive	–	–	–	–
O=C(O)c1cc(O)c(O)c(O)c1	inactive	inactive	inactive	inactive	inactive	61.7 µM (active)	–	inactive	inactive	inactive	inactive	inactive	–	–	inactive	–	–	–	–	–
COCCCOc1ccnc(CS(=O)c2nc3ccccc3[nH]2)c1C (centres undefined)	inactive	inactive	inactive	inactive	3.84 µM (active)	inactive	–	inactive	inactive	6.83 µM (active)	inactive	inactive	inactive	inactive	inactive	inactive	inactive	inactive	–	–
Cc1cc(C)c(C)cc1C	inactive	inactive	inactive	inactive	inactive	inactive	inactive	inactive	–	–	inactive	inactive	–	inactive	inactive	–	–	–	–	–
CC(=O)c1ccccc1	inactive	inactive	inactive	–	–	inactive	inactive	inactive	inactive	inactive	inactive	inactive	inactive	inactive	inactive	–	inactive	–	–	–
CN(C)CCC(c1ccc(Cl)cc1)c1ccccn1 (centres undefined)	inactive	55.1 µM (active)	inactive	–	–	48.7 µM (active) and inactive	–	inactive	–	–	inactive	inactive	inactive	inactive	inactive	–	–	–	inactive	inactive
CC(c1cc2ccccc2s1)N(O)C(N)=O (centres undefined)	inactive	inactive	inactive	–	–	inactive	inactive	inactive	–	–	inactive	–	inactive	inactive	inactive	inactive	inactive	–	–	–
Nc1ccccc1[N+](=O)[O-]	inactive	inactive	inactive	inactive	–	inactive	inactive	inactive	–	–	inactive	inactive	inactive	inactive	inactive	inactive	–	inactive	–	–
Cc1cccnc1	inactive	inactive	inactive	–	–	inactive	inactive	inactive	inactive	inactive	inactive	inactive	inactive	inactive	inactive	inactive	inactive	inactive	–	–
